An excerpt weighted towards active compounds, which were near 13% of everything screened.
HADH2 inhib – qHTS Assay for Inhibitors of HADH2 (Hydroxyacyl-Coenzyme A Dehydrogenase, Type II). recombinant HADH2, NADH fluorescence, beta-hydroxybutyryl-CoA. 3-hydroxyacyl-CoA dehydrogenase type-2 (Homo sapiens), Q99714. AID 886, 2007. Potency, µM (doses to about 57.1 µM), for inactives: top-dose activity change, negative = inhibition, most hits filed as inhibitors. 3.4% of 73,000 active; also: potency is read from the fitted curve at half-maximal effect; % is scaled to controls: 0 for no effect and ±100 for the full control effect; nearly all actives have a fitted effect of over 60% in size
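His-tagged recombinant enzyme from E. coli, 20 nM, preincubated 15 min RT with compound; reaction started with 1 mM NAD+ and 90 uM beta-hydroxybutyryl-CoA in 100 mM Tris-HCl pH 9.0. NADH fluorescence (ex 360/em 450) read over 4 min; last-minus-first difference.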
AID923 – qHTS Assay for Allosteric/Competitive Inhibitors of Caspase-1: Spectroscopic Profiling in AFC Spectral Region. compound fluorescence, AFC spectral region (405/520 nm). 1.1% of 75,000 active. Potency, µM (doses to about 57.5 µM), without a hit: at the top dose fluorescence increase, hits mostly activators. AID 923, 2007; also: potency is read from the fitted curve at half-maximal effect; 0% is about no effect
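Compound autofluorescence profiled at 405 nm ex/520 nm em during kinetic caspase 1 run (50 nM enzyme, 5 uM Ac-WEHD-AFC, HEPES pH 7.5, 10 mM DTT). Titration up to 57 uM; baseline from regression intercept, normalized to AFC standard curve.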
HSD17B inhib – qHTS Assay for Inhibitors of HSD17B4, hydroxysteroid (17-beta) dehydrogenase 4; 3-hydroxyacyl-CoA dehydrogenase type-2 (Homo sapiens), Q99714; Potency, µM (highest dose often 57.1 µM), without a hit: at the highest dose activity change, negative = inhibition, usual class: inhibitors; recombinant HSD17B10, NADH fluorescence kinetic; 7.6% of 75,000 active;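 also: the protocol describes HADH2 (HSD17B10) and not the HSD17B4 of the title; potency is read from the fitted curve at half-maximal effect; % is scaled to controls: 0 for no effect and ±100 for the full control effect; nearly all actives have a fitted effect of over 70% in size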
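Activity followed as NADH fluorescence increase (ex 360, em 450 nm) every 30 seconds for 4 min, using final 90 uM beta-hydroxybutyryl CoA and 1 mM NAD+. Recombinant His-tagged enzyme, 20 nM, pH 9.0 Tris buffer, 15 min compound preincubation.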
A350 fluor – qHTS Assay for Spectroscopic Profiling in A350 Spectral Region | max dye-equivalent concentration, M | AID 590, 2007 | 11% of 59,000 active | Compound autofluorescence, 340/450 nm, Alexa 350 dye-equivalents; stronger effect = higher value; in the data active = max dye-equivalent concentration above about 10 nM; inconclusive = mostly about 1.1 nM to 9.6 nM
GBA mod – Glucocerebrosidase | 1.1% of 48,000 active | purified enzyme, resorufin glucoside fluorescence (screen aimed at inhibitors), 20 min | Potency, µM | AID 360, 2006; in the data active = potency below about 15 µM; inconclusive = mostly about 16 µM to 33 µM;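 also: potency is read from the fitted curve at half-maximal effect; the screen sought inhibitors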
Target sequence (P04062 whole entry, looked up): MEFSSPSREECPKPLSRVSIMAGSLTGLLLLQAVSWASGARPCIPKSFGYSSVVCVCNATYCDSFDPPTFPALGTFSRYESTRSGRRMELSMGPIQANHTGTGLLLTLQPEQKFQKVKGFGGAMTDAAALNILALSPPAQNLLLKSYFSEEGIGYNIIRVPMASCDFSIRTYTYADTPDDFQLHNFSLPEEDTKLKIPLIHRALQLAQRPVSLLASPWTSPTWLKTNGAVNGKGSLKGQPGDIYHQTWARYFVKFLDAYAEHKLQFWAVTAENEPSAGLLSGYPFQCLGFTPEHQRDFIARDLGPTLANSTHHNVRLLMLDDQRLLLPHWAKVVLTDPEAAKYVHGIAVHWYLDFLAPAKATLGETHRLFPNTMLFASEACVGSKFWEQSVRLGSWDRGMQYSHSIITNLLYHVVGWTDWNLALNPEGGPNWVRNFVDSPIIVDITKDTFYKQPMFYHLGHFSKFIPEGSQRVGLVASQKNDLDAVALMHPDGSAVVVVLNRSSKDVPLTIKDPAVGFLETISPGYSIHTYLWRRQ
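Normal human glucocerebrosidase (0.2 nM final) was assayed with resorufin β-D-glucopyranoside (30 uM final) in 50mM citric acid/KH2PO4, 10mM sodium taurocholate, 0.01% tween-20, pH 5.9. Compounds were titrated; fluorescence (Ex 548, Em 600) read after 20 min at RT.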
4MU fluor – qHTS Assay for Spectroscopic Profiling in 4-MU Spectral Region | max dye-equivalent concentration, M | 11% of 59,000 active | compound autofluorescence, 340/450 nm, 4-MU equivalents; stronger effect = higher value; in the data active = max dye-equivalent concentration above about 10 nM; inconclusive = mostly about 1.1 nM to 9.6 nM
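Intrinsic fluorescence at 340/450 nm (ex/em) was read after 15 min at room temperature in pH 8.0, 100 mM Tris. Each compound concentration expressed as 4-MU-equivalent concentration from a six-point 4-MU standard series on each plate.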
* marks the source's active call; other numbers are inactive results; i = inactive; ? = inconclusive; . = no result given; [ ] = another dose, or the depositor's remark. Unless noted, calls follow the shape of the dose curve; as a rule, active = well fitted curve in the direction sought with a large enough effect; inconclusive = small, poorly fitted or top-dose-only effect, or another doubt; inactive = no such curve, though single readings can be large; an effect the other way counts as inactive or inconclusive.

SMILES	HADH2 inhib	AID923	HSD17B inhib	A350 fluor	GBA mod	4MU fluor
COC(=O)[C@@]1(Cc2ccc(F)cc2)[C@H]2c3cc(C(=O)N(C)C)n(CCc4ccc(O)c(O)c4)c3C[C@H]2CN1C(=O)c1ccccc1	15.8µM*	-2.1%	31.6µM*	.	.	.
O=C(NCCN1CCOCC1)c1ccc2c(c1)ncn2C1CCCCC1	1.0%	0.1%	-1.7%	i	14.7*	i
CC1(C)O[C@@H]2O[C@H]([C@H](O)CO/N=C3/[C@H]4O[C@@H]4[C@@H](O)[C@H]4[C@H]3CCn3c(=O)n(-c5ccccc5)c(=O)n34)[C@@H](O)[C@@H]2O1	1.8%[11.4 µM]	-2.6%[11.5 µM]	-2.2%[11.4 µM]	.	.	.
COc1cccc2[nH]c3c(N4CCC(C)CC4)ncnc3c12	-17.1%	0.6%	12.6µM*	2.52e-08M*	>76.9	1.97e-08M*
C[C@H](N[C@@H](C)COc1ccccc1)[C@H](O)c1ccc(O)cc1	5.0%[25.6 µM]	-0.3%[25.7 µM]	0.4%[25.6 µM]	i	.	i
CCCCNc1cc(NC(C)=O)cc2cc(OC)c(OC)cc12	31.6µM*	2.0%	?	.	.	.
O=C(NCC(=O)N(c1cccnc1)C(C(=O)NC1CCCCC1)c1cccnc1)c1ccco1 (centres undefined)	-5.3%	-0.1%	8.6%	?	>76.9	?
COCCCNc1oc(-c2ccccc2OC)nc1C#N	25.1µM*	0.0%	31.6µM*	1.06e-07M*	>76.9	8.84e-08M*
C(#Cc1ccccc1)Cn1nnc2ccccc21	-26.4%[11.4 µM]	0.0%	31.6µM*	.	.	.
CC(=O)N1CCC2(CCCN(c3cccc(-c4ccccc4)c3)C2)CC1	-13.7%	1.9%	?	i	.	i
CC[C@]1(O)C[C@H]2CN(CCc3c([nH]c4ccccc34)[C@](C(=O)OC)(c3cc4c(cc3OC)N(C=O)[C@H]3[C@@](O)(C(=O)OC)[C@H](OC(C)=O)[C@@]5(CC)C=CCN6CC[C@]43[C@H]65)C2)C1	-2.0%	-2.1%	6.6%	i	.	i
COc1ccc(C2c3sc(=O)[nH]c3SC3C4CCC(C4)C23)cc1 (centres undefined)	1.26µM*	-2.7%	25.1µM*	i	>76.9	i
COc1cc(C2c3sc(=O)[nH]c3SC3C4CCC(C4)C23)ccc1O (centres undefined)	0.398µM*	-0.1%	25.1µM*	i	>76.9	i
COCCNc1oc(COc2cccc(C)c2)nc1C#N	5.2%	-0.3%	5.1%	i	>76.9	i
Cc1cccc(CSc2nnc(-c3ccccn3)n2N)c1	-7.2%	2.9%	-19.1%	9.95e-08M*	>76.9	7.89e-08M*
COc1ccc2[nH]c(=O)c(CN(CC3CCCO3)C(=O)Nc3ccccc3OC)cc2c1 (centres undefined)	-8.1%	0.5%	?	7.09e-08M*	>76.9	7.62e-08M*
COc1ccccc1NC(=O)N(Cc1cc2cc(OC)c(OC)cc2[nH]c1=O)CC1CCCO1 (centres undefined)	?	-1.8%	25.1µM*	9.15e-08M*	>76.9	1.03e-07M*
Cc1c(CN2CCCCC2)c(O)n(CCCO)c(=O)c1C#N	-23.2%	5.8%	-21.5%	?	>76.9	?
CCOc1ccc2[nH]c(=O)c(CN(CC3CCCN3CC)C(=O)NCc3ccccc3)cc2c1 (centres undefined)	-6.3%	1.0%	31.6µM*	2.44e-07M*	>76.9	2.61e-07M*
O=C(O)C/C(=C\c1ccccc1)C(=O)O	3.8%[11.4 µM]	-1.5%[11.5 µM]	12.3%[11.4 µM]	i	.	i
CCCn1c(O)c(CN2CCCCC2)c(C)c(C#N)c1=O	-21.7%	3.9%	?	1.55e-08M*	>76.9	1.6e-08M*
CCc1nc(N)nc(N)c1-c1ccc(Cl)cc1	-5.0%	1.2%	5.5%	i	.	i
O=C(Cc1ccc2cccnc2c1)c1ccc(O)cc1O	-22.2%	-1.8%	-15.4%	5.41e-08M*	>76.9	4.38e-08M*
CCCCCCCCC/C=C/CC1CC(=O)OC1=O (centres undefined)	-1.6%	-1.8%	0.4%	.	.	.
COC(=O)c1ccc(Oc2c(C)oc3c(CN4CCN(C)CC4)c(O)ccc3c2=O)cc1	-165.3%	11.4%	31.6µM*	2.71e-06M*	?	1.86e-06M*
COc1ccc(OC)c(CCNC(=O)Cn2sc3nc(C)cc(C)c3c2=O)c1	0.251µM*	-0.2%	6.31µM*	.	.	.

Compound activity (PubChem)
